In PubChem BioAssay (NCI) one finds growth data, which are given here for 20 molecules.

Among the test systems are NCI-H23 lung; HOP-62 NSCLC; NCI-H460 lung; HOP-92 NSCLC; NCI-H522 lung; A549/ATCC NSCLC; 786-0 renal; COLO 205 colon; NCI-H322M lung.
Holding throughout (experiment): NCI-60 one-dose screen, 48 h (100 = growth as untreated, 0 = no growth, -100 = all killed)
Holding throughout (conditions): 10 µM

The structures appear in SMILES notation. Compounds without any hit were thinned out: in the full panel of roughly 83,000, 20% have a hit.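 Percent growth is the endpoint: 0 to 100 indicates growth inhibition (40 means 60% inhibition), 0 means no net growth, and negative values indicate cell death.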 Unmarked numbers belong to inactive results. The source made the active and inactive calls. The calls were made as follows: active = growth percent below 10; inactive = the rest.

As to `CN(C)CCCOc1ccc(NC2=C(Cl)C(=O)C(Nc3ccc(OCCCN(C)C)cc3)=C(Cl)C2=O)cc1`, the growth in the assay with NCI-H23 lung was -72% (active); with HOP-62 NSCLC, -98.2% (active); in the assay on NCI-H460 lung it was -65.7% (active); in the assay with HOP-92 NSCLC, -74.9% (active); with NCI-H522 lung, -75.2% (active); in the assay with A549/ATCC NSCLC, -56.2% (active). In addition, the growth with 786-0 renal is -50% (active); in the assay with COLO 205 colon, -74.3% (active).

In the case of `O=C1OC(C(Cl)(Cl)Cl)OC1C(Cl)(Cl)Cl` (stereo unspecified), the growth in the assay on NCI-H23 lung is 102%; in the assay on HOP-62 NSCLC, 121%; in the assay with NCI-H460 lung it was 108%; with HOP-92 NSCLC, 105%; with NCI-H522 lung, 96.4%; in the assay with A549/ATCC NSCLC it was 95.6%. The growth in the assay with 786-0 renal was 114%; in the assay with COLO 205 colon, 107%.

Consider `Cn1cnc([N+](=O)[O-])c1/C=C1\Oc2ccc(Br)cc2C1=O`, for which the growth in the assay on NCI-H23 lung is 93%; with HOP-62 NSCLC it was 100%; with NCI-H460 lung, 97.3%; with NCI-H522 lung it was 52.7%; with A549/ATCC NSCLC it was 104%; in the assay on 786-0 renal, 91.4%. Further, in the assay on COLO 205 colon, the growth was 98%.

Take `Cc1ccc(NC(=O)N2CCCCC2)cc1[N+](=O)[O-]`: the growth in the assay with NCI-H23 lung was 91.1%; with HOP-62 NSCLC it was 84.2%; in the assay with NCI-H460 lung, 108%; with NCI-H522 lung, -29.1% (active); with A549/ATCC NSCLC it was 39.5%; in the assay with 786-0 renal, 102%. Moreover, the growth in the assay on COLO 205 colon was 99.4%.

Take `C[C@]12CCC3c4ccc(O)cc4C[C@@H](CCCCCCCCCS(=O)CCCC(F)(F)C(F)(F)F)C3C1CC[C@@H]2O` (stereo partly specified): the growth is 84.8% in the assay on NCI-H23 lung; 67.7% in the assay with NCI-H460 lung; 78% in the assay with HOP-92 NSCLC; 67.9% in the assay on A549/ATCC NSCLC; 96.1% in the assay with 786-0 renal; 93.7% in the assay on COLO 205 colon.

In the case of `CC(=O)Nc1ccc(S(=O)(=O)c2ccnc3cc(Cl)ccc23)cc1`, the growth in the assay on NCI-H23 lung is 68.2%; in the assay with HOP-62 NSCLC it was 99.1%; in the assay with HOP-92 NSCLC, 99.8%; with NCI-H522 lung, 28.1%; in the assay with A549/ATCC NSCLC, 85.3%; with 786-0 renal it was 125%. Moreover, the growth in the assay with COLO 205 colon was 95.3%.

As for `CC(=O)Oc1cc(OC(C)=O)c2ccccc2c1OC(C)=O`, the growth in the assay with NCI-H23 lung is 70.8%; with HOP-62 NSCLC it was 90%; with NCI-H460 lung it was 86.6%; in the assay with HOP-92 NSCLC, 107%; in the assay on NCI-H522 lung it was 68.2%; in the assay on A549/ATCC NSCLC, 82.5%. Moreover, the growth was 103% with 786-0 renal and 92.9% with COLO 205 colon.

Take `CN1C(=O)C2(Nc3cc(Cl)ccc3S2)c2cc(Cl)ccc21` (stereo unspecified): the growth in the assay with NCI-H23 lung is 82.7%; in the assay with HOP-62 NSCLC, 101%; in the assay on NCI-H460 lung it was 95.2%; in the assay with HOP-92 NSCLC, 71.7%; in the assay with NCI-H522 lung, 95.2%; with A549/ATCC NSCLC, 97.3%. Moreover, the growth with 786-0 renal was 102%; with COLO 205 colon, 93.2%.

As to `Cc1ccc(-n2nnnc2N)c(C)c1`, the growth with NCI-H23 lung was 98.1%; in the assay on NCI-H322M lung, 121%; in the assay on NCI-H460 lung it was 103%; with NCI-H522 lung it was 112%; with A549/ATCC NSCLC, 104%; in the assay on 786-0 renal it was 105%. The growth with COLO 205 colon is 117%.

As to `C=CCn1c(SCC(=O)Nc2ccc(C(=O)/C=C/c3ccc(Cl)cc3)cc2)nnc1-c1cc(-c2ccccc2)nc2ccccc12`, the growth in the assay with NCI-H23 lung was 66.3%; in the assay on HOP-62 NSCLC it was 86.1%; with NCI-H460 lung, 98.6%; in the assay with HOP-92 NSCLC, 91.5%; in the assay on NCI-H522 lung it was 60.5%; with A549/ATCC NSCLC it was 89.7%. Also, the growth in the assay with 786-0 renal is 86.7%; in the assay on COLO 205 colon, 99.5%.

`COc1ccc2cc(-c3nc4ccccc4s3)c(Cl)nc2c1OC`: the growth is 84.4% in the assay with NCI-H23 lung; 90.7% with HOP-62 NSCLC; 98.4% in the assay with NCI-H460 lung; 85.3% in the assay with HOP-92 NSCLC; 101% in the assay on NCI-H522 lung; 110% in the assay with A549/ATCC NSCLC. Also, the growth in the assay with 786-0 renal was 119%; in the assay with COLO 205 colon it was 98%.

For the molecule `CCCCCC(=O)O[C@]1(C(C)=O)CCC2C3CCC4=CC(=O)CC[C@]4(C)C3CC[C@@]21C` (stereo partly specified), the growth is 22.1% with NCI-H23 lung; 15.2% in the assay on NCI-H460 lung; 27.9% in the assay on A549/ATCC NSCLC; 40.3% with 786-0 renal; 13.3% in the assay on COLO 205 colon.

For the molecule `CCc1c2c(nc3ccc(OC(=O)N4CCC(N5CCCCC5)CC4)cc13)-c1cc3c(c(=O)n1C2)COC(=O)[C@]3(O)CC`, the growth in the assay on NCI-H23 lung was 5.19% (active); in the assay on NCI-H460 lung, 5.87% (active); in the assay on HOP-92 NSCLC it was 72.3%; in the assay on A549/ATCC NSCLC it was 39.6%; with 786-0 renal, -47.7% (active); in the assay with COLO 205 colon, 58.1%.

As to `CN1CCN(CCCn2c(=O)c3sc4ncccc4c3n3nnc(-c4ccccc4)c23)CC1`, the growth in the assay on NCI-H23 lung was 77.3%; in the assay with NCI-H460 lung it was -77.1% (active); in the assay with HOP-92 NSCLC, 48.9%; in the assay on NCI-H522 lung, -83.9% (active); in the assay with A549/ATCC NSCLC, 12%; with 786-0 renal it was 5.36% (active). For the same molecule, the growth in the assay with COLO 205 colon was -96.5% (active).

Take `O=C1CC(SC(=S)C2CCCC2=O)C(=O)N1` (stereo unspecified): the growth is 98.4% in the assay with NCI-H23 lung; 106% with HOP-62 NSCLC; 104% in the assay on NCI-H460 lung; 101% in the assay with A549/ATCC NSCLC; 95.7% with 786-0 renal; 116% with COLO 205 colon.

Consider `COc1ccc(-c2nc(-c3nc4ccc(C)cc4[nH]3)cc3c2[nH]c2ccccc23)cc1`, for which the growth was 39% in the assay with NCI-H23 lung; 55.3% with HOP-62 NSCLC; 32.8% in the assay with NCI-H460 lung; 33% in the assay with HOP-92 NSCLC; 14.7% in the assay with NCI-H522 lung; 28% with A549/ATCC NSCLC. Also, the growth in the assay with 786-0 renal is 69.9%; in the assay with COLO 205 colon it was 46.9%.

Regarding `CCN(CC)CCNc1ccc(C)c2sc3cc(Cl)ccc3c(=O)c12`, the growth in the assay on NCI-H23 lung was 55%; with HOP-62 NSCLC, 66.9%; with NCI-H460 lung it was 1.44% (active); with HOP-92 NSCLC it was 22%; in the assay on NCI-H522 lung, 42.7%; in the assay with A549/ATCC NSCLC it was 31.1%. The growth was 43.3% in the assay on 786-0 renal and -67.3% (active) in the assay with COLO 205 colon.

Regarding `NS(=O)(=O)Oc1ccc2c(ccn2C(=O)C23CC4CC(CC(C4)C2)C3)c1`, the growth in the assay with NCI-H23 lung was 97%; with HOP-62 NSCLC, 111%; with NCI-H460 lung, 104%; in the assay on HOP-92 NSCLC it was 122%; in the assay with NCI-H522 lung, 94.9%; with A549/ATCC NSCLC, 101%. Besides, the growth with 786-0 renal was 110%; in the assay with COLO 205 colon, 114%.

Regarding `Cc1ccc(/C=C/C(=O)C(=O)/C=C/c2ccc(C)cc2)cc1`, the growth with NCI-H23 lung was 95.4%; in the assay on HOP-62 NSCLC, 109%; in the assay with NCI-H460 lung it was 104%; in the assay with HOP-92 NSCLC, 108%; with NCI-H522 lung, 81.7%; in the assay on A549/ATCC NSCLC it was 86.2%. In addition, the growth is 96.9% in the assay on 786-0 renal and 110% in the assay on COLO 205 colon.

Consider `COc1ccc(/C=C2\CCCC3=C2N=C2SC(C)=CN2C3c2ccc(OC)cc2)cc1` (stereo unspecified), for which the growth in the assay on NCI-H23 lung was 90.3%; in the assay with HOP-62 NSCLC, 104%; with NCI-H460 lung it was 104%; in the assay with HOP-92 NSCLC it was 93.8%; in the assay with NCI-H522 lung it was 89.6%; in the assay on A549/ATCC NSCLC, 90.7%. In addition, the values for the growth in the assay with 786-0 renal and in the assay with COLO 205 colon were 104% and 115%, respectively.
